These compounds were tested on LATS2. Conditions: concentration: 1 μM, replicates: in singlicate; n = 1.
With `COc1cc2ncn(-c3cc(OCc4ccncc4)c(C(N)=O)s3)c2cc1OC` [GSK336313] the “%Inh” value was 8%. With `OCCCNc1nccc(-c2c(-c3cccc(C(F)(F)F)c3)nn3cc(C(F)(F)F)ccc23)n1` [GW630813] the “%Inh” value was 0%. For `Cc1ccc(Oc2ccc(Nc3ncnc4cc[nH]c34)cc2C)cn1`, the “%Inh” value was 44%. With `COc1cc(Nc2nccc(N3CCC(NC(=O)C(C)c4ccc(Cl)cc4)C3)n2)cc(OC)c1OC` (stereo not drawn) [GSK1379757] the “%Inh” value was 1%. With `Nc1nc(N)c2nc(-c3ccccc3)[nH]c2n1` [SKF-12778] the “%Inh” value was 0%. In the case of `COc1cc(OC)cc(-c2cc3cnc(N)nc3nc2NC(=O)NC(C)(C)C)c1`, the “%Inh” value is reported as 34%. With `COc1cc2nccc(Nc3cccc(Oc4ccccc4)c3)c2cc1OC.Cl` [GW284543] the “%Inh” value was 0%. For `CCn1c(-c2ccoc2)nc2cnccc21` [SB-733887], the “%Inh” value was 60%. For `CCn1c(-c2nonc2N)nc2ccccc21` [SB-693162/GW549034], the “%Inh” value was 82%. With `COC(=O)c1c(-c2ccccc2)c2cc(C)ccc2c(=O)n1Cc1ccccc1` the “%Inh” value was 0%. In the case of `CCCNC(=O)Nc1ccc(Oc2ncnc3ccn(C)c23)cc1`, the “%Inh” value is reported as 11%. With `COc1ccc(-c2coc3ccc(-c4nnc(SCc5cccc(C#N)c5)o4)cc23)cc1` the “%Inh” value was 11%. For `CCC(=O)c1c(-c2ccccc2)c2cc(Cl)ccc2c(=O)n1Cc1cc(S(C)(=O)=O)n(CC(F)F)n1`, the “%Inh” value was 0%. With `CN1C(=O)C(Nc2ccccc2)=C(c2ccccc2)C1=O` [SB-300079] the “%Inh” value was 0%. In the case of `Cc1ccccc1COc1cc(-n2cnc3cc(Cl)ccc32)sc1C(N)=O` [GW813349], the “%Inh” value is reported as 61%. For `COc1cc2ncn(-c3cc(OCCCc4ccccc4)c(C(N)=O)s3)c2cc1OC` [GSK205189], the “%Inh” value was 15%. In the case of `COc1cc2ncn(-c3cc(OCc4ccncc4Br)c(C(N)=O)s3)c2cc1OC` [GW854278], the “%Inh” value is reported as 0%. With `O=C1NC(=O)C(c2ccccc2)=C1Nc1cccc(O)c1` [SB-390534] the “%Inh” value was 0%. `Cc1cccc(-c2nc(Nc3ccc4c(cnn4C)c3)c3ccccc3n2)n1` [GW876731] was tested, and the “%Inh” value was 0%. For `COc1ccc(CNC(=O)NC2CCN(c3ccnc(Nc4ccc(F)cc4)n3)C2)cc1` (stereo not drawn) [GSK1379706], the “%Inh” value was 27%. For `O=C(NCCNc1ccnc(Nc2ccc(F)cc2)n1)Nc1ccc2c(c1)OCO2` [GSK1379882], the “%Inh” value was 17%. With `CCS(=O)(=O)c1ccc(OC)c(Nc2ncc(-c3ccc(F)cc3)o2)c1.Cl` [GW591947] the “%Inh” value was 0%. `COC(=O)c1c(-c2ccccc2)c2cc(Br)ccc2c(=O)n1Cc1ccc(NC(=O)CCC(=O)O)cc1` was tested, and the “%Inh” value was 17%. `O=C(Nc1n[nH]c2cc(-c3ccccc3F)ccc12)C1CC1` [SB-733371] was tested, and the “%Inh” value was 0%. `Cc1nn2c(=O)cc(N3CCOCC3)nc2n1Cc1cccc(Cl)c1Cl` [GSK2342769] was tested, and the “%Inh” value was 0%. With `O=c1cc(N2CCOCC2)nc2n(Cc3ccc(F)c(Cl)c3)ccn12` [GSK2297099] the “%Inh” value was 0%. `Cc1nnc(-c2ccc(C)c(-c3ccc(C(=O)O)cc3)c2)o1` [GW608005] was tested, and the “%Inh” value was 0%. For `Cc1c(Cn2c(C)nn3c(=O)cc(N4CCO[C@H](C)C4)nc23)cccc1C(F)(F)F` [GSK2373690], the “%Inh” value was 0%. `Nc1ncnc2c1ncn2-c1cccc(F)c1` [SKF-97560] was tested, and the “%Inh” value was 42%. For `Nc1ncnc2c1ncn2-c1ccc(Cl)cc1` [AH2635], the “%Inh” value was 24%. For `CC(C)(C)c1ccc(C(=O)Nc2cn3cc(-c4ccccc4)ccc3n2)cc1`, the “%Inh” value was 0%. `Nc1nc(-c2ccccc2F)c(-c2ccnc3ccccc23)s1` [GW560459] was tested, and the “%Inh” value was 0%. With `CCC(=O)c1c(-c2ccccc2)c2cc(Cl)ccc2c(=O)n1Cc1cc(C(=O)NC2CC2)n(C)n1` the “%Inh” value was 1%. For `CCS(=O)c1ccc(-c2coc3ccc(-c4nnc(C)o4)cc23)cc1` (stereo not drawn), the “%Inh” value was 0%. In the case of `COc1ccc(-c2cc3c(C)nc(N)nc3n([C@H]3CC[C@H](OCCO)CC3)c2=O)cn1`, the “%Inh” value is reported as 11%. In the case of `O=C(Nc1ccc2c(c1)OCO2)NC1CCN(c2ccnc(NCc3ccc(F)cc3)n2)CC1` [GSK1379859], the “%Inh” value is reported as 0%.

The compounds below were run on LCK. Conditions: concentration: 1 μM, replicates: in singlicate; n = 1.
With `COc1cc2ncn(-c3cc(OCc4ccncc4)c(C(N)=O)s3)c2cc1OC` [GSK336313] the “%Inh” value was 30%. In the case of `OCCCNc1nccc(-c2c(-c3cccc(C(F)(F)F)c3)nn3cc(C(F)(F)F)ccc23)n1` [GW630813], the “%Inh” value is reported as 0%. With `Cc1ccc(Oc2ccc(Nc3ncnc4cc[nH]c34)cc2C)cn1` the “%Inh” value was 3%. `COc1cc(Nc2nccc(N3CCC(NC(=O)C(C)c4ccc(Cl)cc4)C3)n2)cc(OC)c1OC` (stereo not drawn) [GSK1379757] was tested, and the “%Inh” value was 8%. For `Nc1nc(N)c2nc(-c3ccccc3)[nH]c2n1` [SKF-12778], the “%Inh” value was 19%. In the case of `COc1cc(OC)cc(-c2cc3cnc(N)nc3nc2NC(=O)NC(C)(C)C)c1`, the “%Inh” value is reported as 0%. With `COc1cc2nccc(Nc3cccc(Oc4ccccc4)c3)c2cc1OC.Cl` [GW284543] the “%Inh” value was 51%. In the case of `CCn1c(-c2ccoc2)nc2cnccc21` [SB-733887], the “%Inh” value is reported as 35%. For `CCn1c(-c2nonc2N)nc2ccccc21` [SB-693162/GW549034], the “%Inh” value was 12%. `COC(=O)c1c(-c2ccccc2)c2cc(C)ccc2c(=O)n1Cc1ccccc1` was tested, and the “%Inh” value was 0%. For `CCCNC(=O)Nc1ccc(Oc2ncnc3ccn(C)c23)cc1`, the “%Inh” value was 0%. With `COc1ccc(-c2coc3ccc(-c4nnc(SCc5cccc(C#N)c5)o4)cc23)cc1` the “%Inh” value was 11%. In the case of `CCC(=O)c1c(-c2ccccc2)c2cc(Cl)ccc2c(=O)n1Cc1cc(S(C)(=O)=O)n(CC(F)F)n1`, the “%Inh” value is reported as 0%. With `CN1C(=O)C(Nc2ccccc2)=C(c2ccccc2)C1=O` [SB-300079] the “%Inh” value was 0%. `Cc1ccccc1COc1cc(-n2cnc3cc(Cl)ccc32)sc1C(N)=O` [GW813349] was tested, and the “%Inh” value was 0%. With `COc1cc2ncn(-c3cc(OCCCc4ccccc4)c(C(N)=O)s3)c2cc1OC` [GSK205189] the “%Inh” value was 16%. In the case of `COc1cc2ncn(-c3cc(OCc4ccncc4Br)c(C(N)=O)s3)c2cc1OC` [GW854278], the “%Inh” value is reported as 25%. `O=C1NC(=O)C(c2ccccc2)=C1Nc1cccc(O)c1` [SB-390534] was tested, and the “%Inh” value was 24%. With `Cc1cccc(-c2nc(Nc3ccc4c(cnn4C)c3)c3ccccc3n2)n1` [GW876731] the “%Inh” value was 0%. With `COc1ccc(CNC(=O)NC2CCN(c3ccnc(Nc4ccc(F)cc4)n3)C2)cc1` (stereo not drawn) [GSK1379706] the “%Inh” value was 16%. In the case of `O=C(NCCNc1ccnc(Nc2ccc(F)cc2)n1)Nc1ccc2c(c1)OCO2` [GSK1379882], the “%Inh” value is reported as 0%. With `CCS(=O)(=O)c1ccc(OC)c(Nc2ncc(-c3ccc(F)cc3)o2)c1.Cl` [GW591947] the “%Inh” value was 13%. For `COC(=O)c1c(-c2ccccc2)c2cc(Br)ccc2c(=O)n1Cc1ccc(NC(=O)CCC(=O)O)cc1`, the “%Inh” value was 0%. `O=C(Nc1n[nH]c2cc(-c3ccccc3F)ccc12)C1CC1` [SB-733371] was tested, and the “%Inh” value was 6%. In the case of `Cc1nn2c(=O)cc(N3CCOCC3)nc2n1Cc1cccc(Cl)c1Cl` [GSK2342769], the “%Inh” value is reported as 5%. `O=c1cc(N2CCOCC2)nc2n(Cc3ccc(F)c(Cl)c3)ccn12` [GSK2297099] was tested, and the “%Inh” value was 0%. `Cc1nnc(-c2ccc(C)c(-c3ccc(C(=O)O)cc3)c2)o1` [GW608005] was tested, and the “%Inh” value was 0%. With `Cc1c(Cn2c(C)nn3c(=O)cc(N4CCO[C@H](C)C4)nc23)cccc1C(F)(F)F` [GSK2373690] the “%Inh” value was 15%. `Nc1ncnc2c1ncn2-c1cccc(F)c1` [SKF-97560] was tested, and the “%Inh” value was 20%. In the case of `Nc1ncnc2c1ncn2-c1ccc(Cl)cc1` [AH2635], the “%Inh” value is reported as 24%. `CC(C)(C)c1ccc(C(=O)Nc2cn3cc(-c4ccccc4)ccc3n2)cc1` was tested, and the “%Inh” value was 8%. With `Nc1nc(-c2ccccc2F)c(-c2ccnc3ccccc23)s1` [GW560459] the “%Inh” value was 11%. With `CCC(=O)c1c(-c2ccccc2)c2cc(Cl)ccc2c(=O)n1Cc1cc(C(=O)NC2CC2)n(C)n1` the “%Inh” value was 0%. For `CCS(=O)c1ccc(-c2coc3ccc(-c4nnc(C)o4)cc23)cc1` (stereo not drawn), the “%Inh” value was 5%. With `COc1ccc(-c2cc3c(C)nc(N)nc3n([C@H]3CC[C@H](OCCO)CC3)c2=O)cn1` the “%Inh” value was 0%. `O=C(Nc1ccc2c(c1)OCO2)NC1CCN(c2ccnc(NCc3ccc(F)cc3)n2)CC1` [GSK1379859] was tested, and the “%Inh” value was 14%.

From PMC5540273 (PLoS ONE, 2017)
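Also: KINOMEscan kinase panel screen.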
